Screens (PubChem BioAssay)
Most compounds without a hit are left out; they make up all but 7.3% or so of the library.
IP6K1 inhibitor: Primary qHTS assay for small molecule inhibitors of Inositol hexaphosphate kinase 1 (IP6K1) | 140,000 tested, 0.81% active | Inositol hexakisphosphate kinase 1 (Homo sapiens), Q92551 | activity change, % (series mostly up to about 58 µM) | AID 1645851, 2021 | IP6K1 kinase, ADP-Glo luminescence, 2 h; hits give low values; in the data active = activity change below about -25%; also: % is scaled to controls: 0 for no effect and ±100 for the full control effect
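ADP-Glo luminescence measures ADP made by human IP6K1 during a 2 h RT reaction with ATP/IP6 (mix at 1.3 mM/130 uM); top library doses 57.5 and 19.1 uM final.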
FLuc inh-1: Firefly luciferase inhibition profiling of diverse chemical library using quantitative high-throughput screening; Luciferin 4-monooxygenase (Photinus pyralis), P08659; purified P. pyralis luciferase, luminescence, biochemical; Potency, µM (doses to about 115 µM), usual class: inhibitors; 76,000 tested, 2.5% active; AID 1347043, 2019; also: potency is read from the fitted curve at half-maximal effect; % is scaled to controls: 0 for no effect and ±100 for the full control effect; nearly all actives have a fitted effect of over 65% in size
Target sequence (P08659 whole entry, looked up): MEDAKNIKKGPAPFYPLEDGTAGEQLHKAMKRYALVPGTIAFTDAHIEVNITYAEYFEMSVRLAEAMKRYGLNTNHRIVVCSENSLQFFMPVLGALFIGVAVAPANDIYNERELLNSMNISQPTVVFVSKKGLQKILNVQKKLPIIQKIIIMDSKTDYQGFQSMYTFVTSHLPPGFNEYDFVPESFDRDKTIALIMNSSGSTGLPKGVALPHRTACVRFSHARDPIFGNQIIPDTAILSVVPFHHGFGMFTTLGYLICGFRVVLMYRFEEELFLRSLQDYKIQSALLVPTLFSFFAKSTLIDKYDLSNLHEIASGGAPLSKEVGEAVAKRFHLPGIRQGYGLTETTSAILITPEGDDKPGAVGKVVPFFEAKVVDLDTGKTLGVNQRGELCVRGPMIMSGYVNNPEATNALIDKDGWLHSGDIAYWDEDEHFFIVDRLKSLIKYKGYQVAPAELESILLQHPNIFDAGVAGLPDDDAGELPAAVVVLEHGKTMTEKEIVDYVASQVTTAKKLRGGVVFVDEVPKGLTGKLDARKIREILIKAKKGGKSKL
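Cell-free enzyme assay, 10nM P. pyralis luciferase, luciferin and ATP each at 10uM. Inhibition profiled over a 6-point titration, read as luminescence.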
3T3 cytotox: Cytotoxic Profiling in NIH 3T3 Cell Line of Diverse Libraries Using Quantitative High-Throughput Screening. NIH 3T3 viability, CellTiter-Glo ATP luminescence, 48-72 h. Potency, µM (series often up to 96.7 µM), without a hit: at the highest dose activity change, negative = cytotoxicity, actives largely listed as inhibitors. 94,000 tested, 4.3% active. AID 1345082, 2018; also: potency is read from the fitted curve at half-maximal effect; % is scaled to controls: 0 for no effect and ±100 for the full control effect; nearly all actives have a fitted effect of over 55% in size
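Luminescent ATP readout (CellTiter-Glo, 10 min RT) after 48 or 72 hr compound exposure of NIH 3T3 cells seeded at 400 cells/well in 1536-well format; quantitative HTS.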
HEK cytotox: Cytotoxic Profiling in HEK 293 Cell Line of Diverse Libraries Using Quantitative High-Throughput Screening | HEK 293 viability, ATP luminescence (CellTiter-Glo), 48-72 h | Potency, µM (highest dose often 115 µM), inactives show at the top dose activity change, negative = cytotoxicity, most hits filed as inhibitors | 94,000 tested, 6.6% active; also: potency is read from the fitted curve at half-maximal effect; % is scaled to controls: 0 for no effect and ±100 for the full control effect; nearly all actives have a fitted effect of over 60% in size
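Pintool-delivered compounds were incubated with HEK 293 cells (250 cells/well) at 37 degree Celsius for 48 or 72 hr. ATP-dependent luminescence (CellTiter-Glo) then reported remaining viable cells.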
SNCA viab count: GF-AFC viability counterscreen for inhibitors of alpha-synuclein gene (SNCA) expression; 150,000 tested, 0.12% active; AID 1671193, 2021; HEK-293-SNCA-luc viability, GF-AFC fluorescence, 24 h; Potency, µM (titrated, usually from 57.1 µM), for the others: top-dose activity change, negative = cytotoxicity, most hits filed as cytotoxic;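 also: potency is read from the fitted curve at half-maximal effect; 0% = DMSO-treated cells and -100% = medium-only wells without cells; nearly all actives have a fitted effect of over 30% in size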
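Cytotoxicity counterscreen: after 24 h compound treatment of genome-edited SNCA-luciferase HEK-293 cells, live-cell protease substrate GF-AFC read by fluorescence after 30 min; activity scaled between DMSO (0%) and medium-only (-100%), curves Hill-fitted.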
SNCA expr inhib: Primary qHTS assay for inhibitors of alpha-synuclein gene (SNCA) expression | HEK-293 SNCA-luciferase knock-in, luminescence, 24 h | Potency, µM (titrated, usually from 57.2 µM), for the others: at the highest dose activity change, negative = inhibition, usual class: inhibitors | 140,000 tested, 0.17% active | AID 1671194, 2021;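 also: potency is read from the fitted curve at half-maximal effect; plate controls were DMSO cells for no effect and cell-free wells for full effect; nearly all actives have a fitted effect of over 45% in size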
FLuc SDR -ATP: Firefly luciferase (FLuc-C-HiBiT) SDR gain of signal screen - without ATP | shares compounds with FLuc inh-1 | 1,300 tested, 7.8% active | Purified FLuc-C-HiBiT, Nano-Glo HiBiT luminescence, no ATP | AID 1963318, 2024 | Potency, µM (series often up to 32.7 µM), inactives show at the top dose activation (signal gain), usual class: activators; also: potency is read from the fitted curve at half-maximal effect; nearly all actives have a fitted effect of over 55% in size
FLuc SDR ATP: Firefly luciferase (FLuc-C-HiBiT) SDR gain of signal screen - plus ATP; shares compounds with FLuc inh-1; purified FLuc-C-HiBiT + ATP, HiBiT complementation luminescence; Potency, µM (doses to about 32.7 µM), for the others: top-dose activation (gain of signal), hits mostly activators; 1,300 tested, 8.7% active;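 also: signal reports ligand binding via conformational change of the enzyme rather than luciferase catalysis; potency is read from the fitted curve at half-maximal effect; % of control where 0% means no effect; nearly all actives have a fitted effect of over 55% in size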
FLuc inh-2: Firefly luciferase (FLuc-C-HiBiT) enzymatic inhibition screen - Functional assay. shares compounds with FLuc inh-1. purified FLuc-C-HiBiT enzyme, luciferin luminescence. Potency, µM (titrated, usually from 32.7 µM), for inactives: top-dose activity change, negative = inhibition, usual class: inhibitors. 1,300 tested, 42% active; also: potency is read from the fitted curve at half-maximal effect; % is scaled to controls: 0 for no effect and ±100 for the full control effect; nearly all actives have a fitted effect of over 70% in size
Starred values were filed as active, the others as inactive; i = inactive; ? = inconclusive; . = no result given; [ ] = another dose, or the depositor's remark. Unless noted, calls follow the shape of the dose curve; as a rule, active = well fitted curve in the direction sought with a large enough effect; inconclusive = small, poorly fitted or top-dose-only effect, or another doubt; inactive = no such curve, though single readings can be large; an effect the other way counts as inactive or inconclusive.

SMILES | IP6K1 inhibitor | FLuc inh-1 | 3T3 cytotox | HEK cytotox | SNCA viab count | SNCA expr inhib | FLuc SDR -ATP | FLuc SDR ATP | FLuc inh-2
CC(C)C(=O)NC1CCN(Cc2ccc(-c3nc4cccc(Cl)c4s3)cc2)CC1 | . | . | . | . | . | . | 13% | 9% | -6%
CC(C)(C)C(=O)N1CCC(C(=O)N2CCC(c3nc4ncccc4[nH]3)CC2)C1 (centres undefined) | -2 | . | -9% | 1% | -1% | ? | . | . | .
O=C(COc1ccc(Cl)cc1)Nc1ccc(-c2nc3ccccc3s2)c(O)c1 | -8 | . | . | . | 16% | 2% | 15% | 11% | 1%
COc1ccc(-c2cccc(C(=O)NCCc3ccccc3)c2)nn1 | 19 | . | ? | -20% | . | . | . | . | .
COc1ccc(NC(=O)c2cnc3c(c2)N(C(=O)CCc2ccccc2)CCC3)cn1 | 12 | i | -20%[138 µM] | ? | 0%[87.6 µM] | 10%[87.6 µM] | . | . | .
CN(C)C(=O)c1ccc(-c2cccc(-c3ccn(CC4CC4)n3)c2)o1 | -2 | 7.1µM* | ? | ? | -1% | 176% | 24% | ? | 7.9µM*
Oc1cc(O)c2c(c1)O[C@H](c1ccc(O)c(O)c1)[C@@H](O)C2 | . | . | . | . | -17% | -19% | . | . | .
O=C(Nc1cccc(Cl)c1)N1CCC2(CC1)SCC(=O)N2Cc1ccco1 | 22 | i | ? | ? | -3% | -25% | . | . | .
O=C(Nc1ccc(F)c(F)c1)C1CCN(C(=O)c2ncn3c2COC(c2ccccc2)C3)CC1 (centres undefined) | -9 | 1µM* | -2% | -3% | 11% | 55% | 12% | 0.56µM* | 0.99µM*
COCCOC(=O)C1=C(C)NC(C)=C(C(=O)OC(C)C)C1c1cccc([N+](=O)[O-])c1 (centres undefined) | 26 | . | . | . | -3% | -4% | . | . | .
CC(C)c1cc(NCc2csc(-c3ncccn3)n2)n2nccc2n1 | -8 | i | ? | ? | -7% | ? | . | . | .
Cc1ccccc1OCc1nc(C2CN(C(=O)c3cc(F)ccc3F)C2)no1 | 0 | i | -29% | ? | 1% | 7% | . | . | .
CN(Cc1ccccc1C(F)(F)F)C(=O)c1ccccc1Cl | -5 | i | -30%[138 µM] | ? | -11%[87.6 µM] | 13%[87.6 µM] | . | . | .
O=C(C1CC1)N1CCCN(Cc2ccc3c(c2)OCO3)c2ccccc21 | -11 | i | ? | ? | -19% | -6% | . | . | .
COc1ccc(Nc2ccc3c(n2)CN(Cc2ccc(C(F)(F)F)cc2)C(=O)CO3)cn1 | -11 | i | ? | ? | -24% | ? | . | . | .
Cc1ccc(Cc2cn3cc(-c4ccccc4)nc3s2)cc1 | -2 | . | . | . | -3% | ? | ? | ? | 0.44µM*
COc1cccc(C(=O)Nc2ccc(-c3nc4ccccc4s3)c(O)c2)c1 | . | . | . | . | . | . | 13% | 9% | 1%
O=C(c1ccc(C(F)(F)F)cc1)N1CCc2nc(-c3ccccc3)nc(-c3ccc(Cl)cc3)c2C1 | 12 | i | ? | ? | 5% | 5% | 12% | 10% | 2%
Cn1cc(-c2ccc3c(n2)CN(Cc2ccc(F)cc2)C(=O)CO3)cn1 | 0 | i | ? | ? | -15%[87.6 µM] | ? | . | . | .
O=C1COc2ccc(NCc3cccs3)nc2CN1Cc1ccc(F)cc1 | -10 | i | ? | ? | -9%[87.6 µM] | -28%[87.6 µM] | . | . | .
Cc1c(Cl)cccc1-n1nnc(-c2nc(-c3ccc4c(c3)OCO4)no2)c1C | 3 | . | . | . | -10% | 37% | 18% | 16% | 11µM*
c1cc(CN2CCc3c(sc4ncnc(N5CCCC5)c34)C2)ccn1 | -8 | i | ? | -24% | ? | 83% | . | . | .
Fc1ccc(Cc2cn3cc(-c4ccc(F)cc4)nc3s2)cc1 | -4 | . | . | . | 0% | ? | ? | ? | 0.88µM*
C[S+](=O)([O-])c1ccc(-c2nnc3ccc(C(=O)NCCc4ccc(Cl)cc4)cn23)cc1 | 0 | . | ? | ? | -5% | 0% | . | . | .
COc1cncc(Nc2cnc3ccc(-c4cccc(CO)c4)nn23)c1 | 5 | i | ? | ? | 4%[87.6 µM] | -10%[87.6 µM] | . | . | .
CCOC(=O)C1(C)C=C(Nc2cccc(C(=O)O)c2)C(=O)N1c1ccccc1 (centres undefined) | 12 | . | . | . | 3% | 61% | 10% | ? | ?
CC(C)NC(=O)c1cccc2c1CCN2C(=O)C1CC1 | 3 | i | ? | 3% | -6% | -10% | . | . | .
COc1cccc(-c2c(C(=O)NCCc3ccc(Cl)cc3)nc3sccn23)c1 | 5 | . | ? | ? | 7% | -12% | . | . | .
